Test results from PubChem BioAssay AID1159580 (chemical genetic matrix, 2015).
Among all 5,500 compounds or so, about 2,000 (36%) were called active. Not shown: some 18% with an inconclusive outcome. Rule as the data show it: active = normalized growth mostly below about 0.91 (no sharp cut-off); inconclusive = no clear call, values can overlap the other calls; inactive = mostly above about 0.92. The list shows a part of the results.

Assay: chemical genetic growth profiling, strain panel (AID 1159580);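 also: tested at 20 µM; growth read once vehicle control cultures reached saturation at 30 °C; 1 = growth at the plate median or of vehicle wells; lower values mean less growth of the strain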
Settings: S. cerevisiae deletion strains, growth OD
[1] = locus YAL013W, strain DEP1, hits give low values
[2] = locus YAL040C, strain CLN3, hits give low values
[3] = locus YDR150W, strain NUM1, hits give low values
[4] = locus YDR363W, strain ESC2, hits give low values
[5] = locus YER002W, strain NOP16, hits give low values
[6] = locus YGR078C, strain PAC10, hits give low values
[7] = locus YJR075W, strain HOC1, hits give low values
[8] = locus YNL175C, strain NOP13, hits give low values
[9] = locus YNL197C, strain WHI3, hits give low values
[10] = locus YNL224C, strain SQS1, hits give low values
[11] = locus YNL322C, strain KRE1, hits give low values
[12] = locus YOR083W, strain WHI5 (second series), hits give low values
[13] = locus YPL055C, strain LGE1, hits give low values
[14] = locus YPL241C, strain CIN2, hits give low values
[15] = locus YCL061C, strain MRC1 (second series), hits give low values
[16] = locus YNL153C, strain GIM3, hits give low values
[17] = locus YMR307W, strain GAS1, hits give low values
[18] = locus YNL128W, strain TEP1, hits give low values

Measured: normalized growth

S=C(S)N1CCCC1
inactive: [2] 1 | [5] 0.992 | [6] 0.977 | [8] 0.98 | [10] 0.966 | [11] 0.916
active: [1] 0.676 | [3] 0.634 | [4] 0.804 | [7] 0.52 | [9] 0.409 | [12] 0.175 | [13] 0.454 | [14] 0.943

Fc1ccc(Nc2nc(-c3ccc(F)c(F)c3)cs2)c(F)c1
active: locus YAR019C, strain CDC15, hits give low values 0.14 | locus YBL105C, strain PKC1, hits give low values 0.104 | locus YBR135W, strain CKS1, hits give low values 0.0961 | locus YBR136W, strain MEC1, hits give low values 0.0962 | locus YBR160W, strain CDC28, hits give low values 0.12 | locus YDL017W, strain CDC7, hits give low values 0.128 | locus YDL028C, strain MPS1, hits give low values 0.104 | locus YDL101C, strain DUN1, hits give low values 0.282 | locus YDL108W, strain KIN28, hits give low values 0.132 | locus YDL132W, strain cdc53, hits give low values 0.0939 | locus YDL214C, strain PRR2, hits give low values 0.182 | locus YDR052C, strain DBF4, hits give low values 0.181 | locus YDR054C, strain cdc34, hits give low values 0.094 | locus YDR226W, strain ADK1, hits give low values 0.107 | locus YDR477W, strain SNF1, hits give low values 0.102 | locus YER123W, strain YCK3, hits give low values 0.173 | locus YER133W, strain GLC7, hits give low values 0.17 | locus YFL009W, strain cdc4, hits give low values 0.0952 | locus YFL029C, strain CAK1, hits give low values 0.0895 | locus YFR003C, strain YPI1, hits give low values 0.105 | locus YFR019W, strain FAB1, hits give low values 0.102 | locus YFR028C, strain CDC14, hits give low values 0.0972 | locus YGR040W, strain KSS1, hits give low values 0.102 | locus YGR052W, strain FMP48, hits give low values 0.144 | locus YGR092W, strain DBF2, hits give low values 0.11 | locus YHR030C, strain SLT2, hits give low values 0.141 | locus YHR079C, strain IRE1, hits give low values 0.158 | locus YHR082C, strain KSP1, hits give low values 0.155 | locus YHR205W, strain SCH9, hits give low values 0.000718 | locus YIL147C, strain SLN1, hits give low values 0.133 | locus YJL095W, strain BCK1, hits give low values 0.133 | locus YJL128C, strain PBS2, hits give low values 0.0972 | locus YJL157C, strain FAR1, hits give low values 0.199 | locus YJR016C, strain ILV3, hits give low values 0.0878 | locus YJR066W, strain TOR1 (second series), hits give low values 0.0987 | locus YJR066W, strain TOR1, hits give low values 0.111 | locus YKL048C, strain ELM1, hits give low values 0.145 | locus YKL067W, strain YNK1, hits give low values 0.182 | locus YKL101W, strain HSL1, hits give low values 0.132 | locus YKL193C, strain SDS22, hits give low values 0.0966 | locus YKL203C, strain TOR2, hits give low values 0.104 | locus YLR113W, strain HOG1, hits give low values 0.189 | locus YLR133W, strain CKI1, hits give low values 0.0955 | locus YLR403W, strain SFP1, hits give low values 0.0012 | locus YML070W, strain DAK1, hits give low values 0.113 | locus YMR001C, strain CDC5, hits give low values 0.0929 | locus YMR205C, strain PFK2 (second series), hits give low values 0.0941 | locus YMR277W, strain FCP1, hits give low values 0.0934 | locus YNL006W, strain LST8, hits give low values 0.106 | locus YNL020C, strain ARK1, hits give low values 0.107 | locus YNL161W, strain CBK1, hits give low values 0.475 | locus YNL183C, strain NPR1, hits give low values 0.155 | locus YNL207W, strain RIO2, hits give low values 0.114 | locus YNL222W, strain SSU72, hits give low values 0.101 | locus YNL307C, strain MCK1 (second series), hits give low values 0.117 | locus YOL078W, strain AVO1, hits give low values 0.092 | locus YOL136C, strain PFK27, hits give low values 0.197 | locus YOR061W, strain CKA2, hits give low values 0.102 | locus YOR119C, strain RIO1, hits give low values 0.107 | locus YOR231W, strain MKK1, hits give low values 0.169 | locus YOR329C, strain SCD5, hits give low values 0.117 | locus YPL031C, strain PHO85, hits give low values 0.114 | locus YPL153C, strain RAD53, hits give low values 0.116 | locus YPL204W, strain HRR25, hits give low values 0.104 | locus YPL209C, strain IPL1, hits give low values 0.0912 | locus YPL256C, strain CLN2, hits give low values 0.179 | locus YPR025C, strain CCL1, hits give low values 0.0957 | locus YPR106W, strain ISR1, hits give low values 0.099 | locus YPR111W, strain DBF20, hits give low values 0.101 | strain NNK1, hits give low values 0.114 | strain TSCII, hits give low values 0.106

N[C@@H](CCCC(=O)O)C(=O)O
inactive: [1] 1.01 | [2] 1.08 | [15] 1.01 | [4] 1.02 | [5] 0.981 | [6] 1.01 | [7] 1.01 | locus YMR263W, strain SAP30, hits give low values 1 | [16] 1.02 | [8] 1 | [9] 1.03 | [10] 0.988 | [11] 1.02 | [12] 0.993 | [13] 0.988

C[N+](C)(C)CC#CCN1CCCC1=O
inactive: [2] 0.99 | [15] 0.996 | [3] 1.01 | [4] 1 | [5] 0.985 | [6] 0.991 | [17] 1.01 | [16] 0.994 | [8] 0.996 | [9] 0.996 | [10] 0.996 | [11] 1 | [12] 1.01

O=C(OC1CCN(CCCl)CC1)C(c1ccccc1)c1ccccc1
inactive: [2] 0.993 | [15] 0.988 | [3] 0.986 | [4] 0.986 | [5] 1 | [6] 0.994 | [7] 0.995 | [18] 0.997 | [16] 0.969 | [8] 1.01 | [9] 1.03 | [10] 0.99 | [12] 0.996 | [14] 0.99

O=c1[nH]c2ccccc2n1CCCN1CCN(C(c2ccccc2)c2ccccc2)CC1
inactive: [2] 1.02 | [15] 1 | [3] 1.01 | [4] 1.01 | [5] 1.07 | [6] 1.02 | [7] 1 | [17] 1.03 | [8] 1.04 | [9] 1.04 | [10] 1.04 | [11] 1.01 | [12] 0.92 | [13] 1.02 | [14] 1
active: [18] 1.19 [resistant]
